Measured values taken from PubChem BioAssay (NCATS).
Results filed as inconclusive are left out. Active and inactive are the calls of the source. Calls come from the whole dose curve; as a rule, active = well fitted curve in the direction sought with a large enough effect; inconclusive = small, poorly fitted or top-dose-only effect, or another doubt; inactive = no such curve, though single readings can be large; an effect the other way counts as inactive or inconclusive.

Experiments:
[1] = biological target: Rap guanine nucleotide exchange factor 3 (Homo sapiens) (UniProt O95398); experiment: Confirmatory qHTS for agonist of cAMP-regulated guanine nucleotide exchange factor 3 (EPAC1) (AID 1645881);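 note: EPAC1 catalysed release of BODIPY-GDP from Rap1B seen as fluorescence loss; 100% = effect of cAMP agonist control; nearly all actives have a fitted effect of over 75% in size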
[2] = biological target: Rap guanine nucleotide exchange factor 4 (Homo sapiens) (UniProt Q8WZA2); experiment: Confirmatory qHTS for agonist of cAMP-regulated guanine nucleotide exchange factor 4 (EPAC2) (AID 1645884);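 note: nucleotide exchange releases bodipy-GDP from Rap1 and this lowers its fluorescence; % is set by controls: 0 for no effect and ±100 for the full control effect; nearly all actives have a fitted effect of over 65% in size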
[3] = biological target: Rap guanine nucleotide exchange factor 4 (Homo sapiens) (UniProt Q8WZA2); experiment: Confirmatory qHTS for antagonist of cAMP-regulated guanine nucleotide exchange factor 4 (EPAC2) (AID 1645885); note: nearly all actives have a fitted effect of over 25% in size; for activity change, negative = inhibition: % is set by controls: 0 for no effect and ±100 for the full control effect
[4] = biological target: Rap guanine nucleotide exchange factor 3 (Homo sapiens) (UniProt O95398); experiment: Counterscreen qHTS for antagonist of cAMP-regulated guanine nucleotide exchange factor 3 (EPAC1) (AID 1645888);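 note: fluorescence loss as bound BODIPY-GDP is released from Rap1B; % of control where 0% means no effect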
In short: (§1)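 Measured: fluorescence of BODIPY-GDP bound to Rap1B, which falls as exchange proceeds. Conditions include 50 uM competing GDP, 5 and 30 min reads, and a later cAMP challenge for antagonist detection.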

[5] = biological target: Rap guanine nucleotide exchange factor 3 (Homo sapiens) (UniProt O95398); experiment: Counterscreen qHTS for agonist of cAMP-regulated guanine nucleotide exchange factor 3 (EPAC1) (AID 1645889); note: % of control where 0% means no effect; nearly all actives have a fitted effect of over 40% in size
In short: as §1

Sequence of Rap guanine nucleotide exchange factor 3 (Homo sapiens) (O95398 whole entry, looked up): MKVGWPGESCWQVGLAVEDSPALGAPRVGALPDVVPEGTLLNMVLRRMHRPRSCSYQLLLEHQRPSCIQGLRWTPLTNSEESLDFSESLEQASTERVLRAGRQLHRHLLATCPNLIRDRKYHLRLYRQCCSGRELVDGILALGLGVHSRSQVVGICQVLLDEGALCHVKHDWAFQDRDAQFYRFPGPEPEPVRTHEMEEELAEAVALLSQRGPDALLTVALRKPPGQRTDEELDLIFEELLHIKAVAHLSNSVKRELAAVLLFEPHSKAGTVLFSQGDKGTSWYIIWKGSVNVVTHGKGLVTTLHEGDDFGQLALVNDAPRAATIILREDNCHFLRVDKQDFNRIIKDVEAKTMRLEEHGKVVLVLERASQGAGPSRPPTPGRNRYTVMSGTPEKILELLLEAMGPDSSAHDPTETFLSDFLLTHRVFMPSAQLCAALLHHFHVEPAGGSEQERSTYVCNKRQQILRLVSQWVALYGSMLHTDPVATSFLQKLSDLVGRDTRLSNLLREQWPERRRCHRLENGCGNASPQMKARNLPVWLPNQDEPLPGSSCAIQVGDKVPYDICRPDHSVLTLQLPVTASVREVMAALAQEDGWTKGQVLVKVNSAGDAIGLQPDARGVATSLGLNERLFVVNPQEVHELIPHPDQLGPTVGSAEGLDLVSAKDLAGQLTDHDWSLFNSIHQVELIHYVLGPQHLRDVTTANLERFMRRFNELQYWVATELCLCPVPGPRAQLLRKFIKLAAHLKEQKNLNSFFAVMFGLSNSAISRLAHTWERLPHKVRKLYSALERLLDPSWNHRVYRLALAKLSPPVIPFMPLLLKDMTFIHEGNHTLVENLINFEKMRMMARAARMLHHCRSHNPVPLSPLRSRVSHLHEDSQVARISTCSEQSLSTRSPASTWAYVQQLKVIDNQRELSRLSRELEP
Sequence of Rap guanine nucleotide exchange factor 4 (Homo sapiens) (Q8WZA2 whole entry, looked up): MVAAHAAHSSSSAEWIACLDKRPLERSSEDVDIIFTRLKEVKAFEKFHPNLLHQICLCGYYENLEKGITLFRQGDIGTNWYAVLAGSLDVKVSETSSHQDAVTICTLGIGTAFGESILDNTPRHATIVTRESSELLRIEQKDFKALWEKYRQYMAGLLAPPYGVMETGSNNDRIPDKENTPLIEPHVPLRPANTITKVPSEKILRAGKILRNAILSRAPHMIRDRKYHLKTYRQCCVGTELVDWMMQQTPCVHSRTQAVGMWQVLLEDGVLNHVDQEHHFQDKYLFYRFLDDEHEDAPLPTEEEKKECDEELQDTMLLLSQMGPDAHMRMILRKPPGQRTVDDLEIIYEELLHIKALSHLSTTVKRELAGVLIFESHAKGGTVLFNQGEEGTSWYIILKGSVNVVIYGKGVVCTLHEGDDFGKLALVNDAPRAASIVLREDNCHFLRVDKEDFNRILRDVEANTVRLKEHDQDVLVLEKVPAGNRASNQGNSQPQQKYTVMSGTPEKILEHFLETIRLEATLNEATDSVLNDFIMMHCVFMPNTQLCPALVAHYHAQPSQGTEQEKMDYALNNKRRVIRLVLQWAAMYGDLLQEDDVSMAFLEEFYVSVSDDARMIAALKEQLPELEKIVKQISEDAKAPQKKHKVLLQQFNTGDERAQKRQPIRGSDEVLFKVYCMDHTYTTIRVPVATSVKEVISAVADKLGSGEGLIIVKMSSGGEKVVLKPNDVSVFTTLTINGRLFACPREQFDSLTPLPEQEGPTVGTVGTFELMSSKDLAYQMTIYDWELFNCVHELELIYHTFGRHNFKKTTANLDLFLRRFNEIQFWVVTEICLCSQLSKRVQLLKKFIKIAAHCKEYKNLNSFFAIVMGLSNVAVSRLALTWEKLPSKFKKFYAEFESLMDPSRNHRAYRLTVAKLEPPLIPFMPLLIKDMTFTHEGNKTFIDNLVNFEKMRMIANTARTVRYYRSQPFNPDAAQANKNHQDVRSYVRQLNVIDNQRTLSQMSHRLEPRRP

COc1ccc(C(=O)c2nccc3ccccc23)cc1
inactive: Potency [1] | Potency [2] | Potency [3] | Potency [4] | Potency [5]

COCCn1c(SCC(=O)c2c(C)[nH]c3ccccc23)nc2cc(C(=O)NC(C)C)ccc2c1=O
inactive: Potency [1] | Potency [2] | Potency [3] | Potency [4] | Potency [5]

Cc1cc(C2(c3ccc(O)c(C)c3)C(=O)N(C)c3ccc(Br)cc32)ccc1O
inactive: Potency [1] | activation [2] 5.15% [at 17.1 µM, percent relative to cAMP agonist control] | Potency [3] | activity change, negative = inhibition [4] -4.41% [at 30.8 µM] | activation [5] 17.4% [at 30.8 µM]

CC(=O)c1sc2nc(CSc3nnnn3-c3ccccc3)[nH]c(=O)c2c1C
inactive: Potency [1] | activation [2] 0.183% [at 17.1 µM, percent relative to cAMP agonist control] | Potency [3] | activity change, negative = inhibition [4] -6.43% [at 30.8 µM] | activation [5] 8.36% [at 30.8 µM]

Cc1nnc2ccc(-c3ccc(NC(=O)Cc4cccs4)cc3)nn12
inactive: Potency [1] | activation [2] -1.11% [at 17.1 µM, percent relative to cAMP agonist control] | Potency [3] | activity change, negative = inhibition [4] -8.86% [at 30.8 µM] | activation [5] 9.02% [at 30.8 µM]

CCCCCCn1nc(C(=O)OCC(=O)c2c(N)n(C)c(=O)n(C)c2=O)c2ccccc2c1=O
inactive: Potency [1] | Potency [2] | Potency [3] | Potency [4] | Potency [5]

C/C(CC(=O)N1CCCC1)=N\NC(=O)c1cc2ccccc2cc1O
inactive: Potency [1] | Potency [2] | Potency [3] | Potency [4] | Potency [5]

COc1ccc(O)c(/C=N/NC(=O)c2ccc(N3CCCC3=O)cc2)c1
inactive: Potency [1] | Potency [2] | Potency [3] | Potency [4] | Potency [5]

CC(C)N1CCc2c(sc(NC(=O)c3ccc(S(=O)(=O)N4CCc5ccccc54)cc3)c2C(N)=O)C1
inactive: Potency [1] | Potency [2] | Potency [3] | Potency [4] | Potency [5]

COc1ccc(C2=NN(c3ccccc3)C(c3cn(CCC(=O)O)nc3-c3ccccc3)C2)cc1 (stereo not given)
inactive: Potency [1] | Potency [2] | Potency [3] | Potency [4] | Potency [5]

COc1ccc(-c2nc3ccccc3n2CCC(C)C)cc1OC
inactive: Potency [1] | Potency [2] | Potency [3] | Potency [4] | Potency [5]

Cc1ccc(NC(=O)CCC(=O)c2cccs2)nc1
inactive: Potency [1] | activation [2] 3.39% [at 17.1 µM, percent relative to cAMP agonist control] | Potency [3] | activity change, negative = inhibition [4] -8.32% [at 30.8 µM] | activation [5] 21.4% [at 30.8 µM]

Cc1ccc(S(=O)(=O)N2[C@@H](c3ccc(C(C)(C)C)cc3)C(C(=O)O)=CC[C@H]2c2cccs2)cc1
inactive: Potency [1] | Potency [2] | Potency [3] | Potency [4] | Potency [5]

CCc1cc(C(=O)N=Nc2c(O)[nH]c3ccc([N+](=O)[O-])cc23)c2ccccc2n1
inactive: Potency [1] | Potency [2] | Potency [3] | Potency [4] | Potency [5]

O=C(N/N=C/c1ccc(O)c([N+](=O)[O-])c1)C1CC1(c1ccccc1)c1ccccc1 (stereo not given)
inactive: Potency [1] | activation [2] 2.95% [at 17.1 µM, percent relative to cAMP agonist control] | Potency [3] | activity change, negative = inhibition [4] -23.6% [at 30.8 µM] | activation [5] 11.6% [at 30.8 µM]

N#C/C(=N\Nc1cccc(C(F)(F)F)c1)C(=O)c1ccsc1
inactive: Potency [1] | Potency [2] | Potency [3] | Potency [4] | Potency [5]

O=C1NC(=O)/C(=C/c2ccc(-c3cc(C(=O)O)ccc3Cl)o2)S1
inactive: Potency [1] | activation [2] 7.65% [at 17.1 µM, percent relative to cAMP agonist control] | Potency [3] | activity change, negative = inhibition [4] 4.91% [at 30.8 µM] | activation [5] 8.4% [at 30.8 µM]

C/C(=N\NC(=O)c1cc2ccccc2cc1O)c1ccc(C)o1
inactive: Potency [1] | activation [2] -0.964% [at 17.1 µM, percent relative to cAMP agonist control] | Potency [3] | activity change, negative = inhibition [4] -5.69% [at 30.8 µM] | activation [5] 28.4% [at 30.8 µM]

CN1CCN(C(=O)c2ccc(COc3ccc(C(C)(C)C)cc3)o2)CC1
inactive: Potency [1] | activation [2] 8.37% [at 17.1 µM, percent relative to cAMP agonist control] | Potency [3] | activity change, negative = inhibition [4] 8.52% [at 30.8 µM] | activation [5] 9.82% [at 30.8 µM]

CC1(C)C=Cc2cc(-c3coc4cc(O)cc(O)c4c3=O)cc(O)c2O1
inactive: Potency [1] | Potency [2] | Potency [3] | Potency [4] | Potency [5]
